Experimental data: the supplement of paper PMC10849652
The full data set covers some 8,800 targets. This sample favours those with a hit. About 0.5% of all pairs of compound and target were hits.

How the values were obtained:
Assay in all cases: log2 fold change, soluble protein after heating vs DMSO (PISA); higher = thermal stabilisation; K562 lysate, 10 uM; active = over 0.2 and 3.5 SD of the protein, either way, in both replicates (recomputed)
ibrutinib = compound: C=CC(=O)N1CCC[C@@H](n2nc(-c3ccc(Oc4ccccc4)cc3)c3c(N)ncnc32)C1 [ibrutinib]
In short: (§1)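 Thermal stability, expressed as log-two fold change relative to solvent controls, is given from duplicates. Crude K562 extract in PBS pH 7.4 with 1 mM MgCl2, at 1 mg/mL protein, was treated with 10 μM compound for 30 min and heated in aliquots for 3 min across 48°C-58°C. After pooling, adjustment to 0.5% NP-40 at 4°C and centrifugation at 21,000xg for 90 min, supernatant protein was measured by TMTpro 16plex LC-MS/MS with channel sums equalised.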

[1] = compound: CC(C)C1=C2N=C(C=C(N2N=C1)NCC3=CC=CC=C3)NCCCCCCN
In short: as §1

[2] = compound: CC1=C(C(CC(=O)N1)C2=CC=C(C=C2)C(F)(F)F)C(=O)NC3=C(C=C4C(=C3)C=NN4)F
In short: as §1

[3] = compound: CC1=C(C2=C(C=C1)C(=O)C3=CC=CC=C3N2CCCN)C
In short: as §1

barasertib = compound: CCN(CCCOc1ccc2c(Nc3cc(CC(=O)Nc4cccc(F)c4)[nH]n3)ncnc2c1)CCOP(=O)(O)O [barasertib]
In short: as §1

[4] = compound: CC[C@@H]1C(=O)N(C)c2cnc(Nc3ccc(C(=O)NC4CCN(C)CC4)cc3OC)nc2N1C1CCCC1
In short: as §1

[5] = compound: CCn1cc(-c2ccnc3[nH]c(-c4cccc(CN(C)C)c4)cc23)c(-c2ccc(NC(=O)N(C)C)cc2)n1
In short: as §1

[6] = compound: CN1CCC(CNc2ccc3ncc(-c4cccc(OC(F)(F)F)c4)n3n2)CC1
In short: as §1

saracatinib = compound: CN1CCN(CCOc2cc(OC3CCOCC3)c3c(Nc4c(Cl)ccc5c4OCO5)ncnc3c2)CC1 [saracatinib]
In short: as §1

[7] = compound: CC(=O)c1cnc2ccc(-c3cc(Cl)c(O)c(Cl)c3)nc2c1N[C@H]1CC[C@H](CN(C)C)CC1
In short: as §1

[8] = compound: CC1=CC=C(C=C1)SC2=C3C=C(SC3=CN=C2)C(=O)N
In short: as §1

[9] = compound: CCCS(=O)(=O)Nc1ccc(F)c(C(=O)c2c[nH]c3ncc(Cl)cc23)c1F
In short: as §1

volasertib = compound: CC[C@@H]1C(=O)N(C)c2cnc(Nc3ccc(C(=O)N[C@H]4CC[C@H](N5CCN(CC6CC6)CC5)CC4)cc3OC)nc2N1C(C)C [volasertib]
In short: as §1

ralimetinib = compound: CC(C)(C)Cn1c(N)nc2ccc(-c3[nH]c(C(C)(C)C)nc3-c3ccc(F)cc3)nc21 [ralimetinib]
In short: as §1

[10] = compound: CC(C)(O)CC(=O)NCCn1ccc2ncnc(Nc3ccc(Oc4cccc(C(F)(F)F)c4)c(Cl)c3)c21
In short: as §1

[11] = compound: CC1=C(C=C(C=C1)NC(=O)C2=CC(=CC=C2)C(C)(C)C#N)NC3=CC4=C(C=C3)N=CN(C4=O)C
In short: as §1

[12] = compound: CC1=C(C=C(C=C1)NC(=O)C2=CC(=CC=C2)N(C)C)NC(=O)C3=CC=C(C=C3)O
In short: as §1

vemurafenib = compound: CCCS(=O)(=O)Nc1ccc(F)c(C(=O)c2c[nH]c3ncc(-c4ccc(Cl)cc4)cc23)c1F [vemurafenib]
In short: as §1

[13] = compound: CCn1c(C(=O)N(C2CC2)C2CC2)cc2c3c(ncn3C)c(Nc3cc(C)n(C)n3)nc21
In short: as §1

sotrastaurin = compound: CN1CCN(c2nc(C3=C(c4c[nH]c5ccccc45)C(=O)NC3=O)c3ccccc3n2)CC1 [sotrastaurin]
In short: as §1

Measured: log2 fold change

SERAC1 (UniProt Q96JX3)
UniProt Q96JX3, sequence (Q96JX3 whole entry, looked up): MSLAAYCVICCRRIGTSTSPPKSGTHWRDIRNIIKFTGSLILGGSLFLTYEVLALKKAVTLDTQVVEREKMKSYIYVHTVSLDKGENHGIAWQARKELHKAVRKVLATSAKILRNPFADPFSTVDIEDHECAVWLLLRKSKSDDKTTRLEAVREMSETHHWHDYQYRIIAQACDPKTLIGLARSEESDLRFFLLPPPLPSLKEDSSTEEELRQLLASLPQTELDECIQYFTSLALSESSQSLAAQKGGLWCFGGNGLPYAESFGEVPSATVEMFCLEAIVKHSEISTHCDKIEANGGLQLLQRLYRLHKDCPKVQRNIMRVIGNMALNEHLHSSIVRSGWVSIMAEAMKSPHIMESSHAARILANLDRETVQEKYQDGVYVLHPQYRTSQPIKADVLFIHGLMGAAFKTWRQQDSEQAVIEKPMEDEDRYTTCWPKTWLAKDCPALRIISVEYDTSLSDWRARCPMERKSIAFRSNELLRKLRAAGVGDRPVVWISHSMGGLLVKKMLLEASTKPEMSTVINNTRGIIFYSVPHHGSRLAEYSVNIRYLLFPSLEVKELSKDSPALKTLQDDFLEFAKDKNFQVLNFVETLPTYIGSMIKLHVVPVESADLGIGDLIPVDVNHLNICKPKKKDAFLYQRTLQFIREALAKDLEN
inactive: ibrutinib 0.066 | [1] -0.115 | [2] 0.051 | [3] -0.193 | barasertib 0.142 | [4] 0.1 | [5] -0.061 | [6] 0.051 | saracatinib -0.096

RNASEH2B, A0A1B0GUE7
inactive: [7] -0.017 | [2] -0.12 | [8] 0.09 | [9] -0.061 | volasertib -0.064

QSER1, A0A3B3IRW6
inactive: [7] -0.047 | ralimetinib -0.014 | [10] -0.021 | [1] -0.009 | [2] -0.001 | [3] 0.037 | [11] 0.009 | [12] 0.087 | [8] -0.087 | vemurafenib -0.042 | [9] 0.045 | [4] -0.044 | volasertib -0.028 | [13] 0.043 | saracatinib -0.036 | sotrastaurin -0.014
